Hits are enriched below; roughly 19% of the tested compounds scored in any of these assays.
TDP1 cell CPT = growth inhibition of DT40 Tdp1-/-;hTDP1 cells with camptothecin (screen for TDP1 inhibitors); chicken DT40 Tdp1-/-;hTDP1 cells + 20 nM CPT, ATP luminescence, 48 h; AID 686979; Potency, µM (top dose mostly 46.2 µM), for inactives: at the highest dose activity change, negative = growth inhibition, actives largely listed as inhibitors; 12% of 420,000 active; note: potency is the fitted concentration of half-maximal effect; nearly all actives have a fitted effect of over 55% in size
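Chicken DT40 Tdp1-/- cells complemented with human TDP1, 400 cells/well, exposed to compounds plus 20 nM camptothecin for at least 48 h at 37 C; viability read as ATP content by CellTiter-Glo luminescence.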
IL-1B inflam inh = inflammasome signaling inhibition, IL-1 beta readout | THP-1 LPS/ATP IL-1B secretion, AlphaLISA, 16 h; hits give low values | activity change, % at 57.5 µM | 4.7% of 360,000 active; in the data active = activity change below about -50%; inconclusive = mostly about -30% to -49%
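Secreted IL-1B measured by AlphaLISA bead assay after 16 h compound exposure of THP-1 cells; compounds (final up to 57.5 uM) added 1 h before LPS (250 ng/mL) and ATP (1.25 mM) stimulation; lower signal means less secretion.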
HT1080-NT tox = kills 2HG-producing HT-1080-NT fibrosarcoma cells | HT-1080-NT fibrosarcoma viability, CellTiter-Glo ATP luminescence, 48 h | Potency, µM (top dose mostly 46.1 µM), without a hit: at the highest dose activity, negative = less viability, most hits filed as cytotoxic | 1.6% of 360,000 active;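 note: NT is the 2HG producing partner of a matched IDH1 knockdown line; potency is the fitted concentration of half-maximal effect; 0% = DMSO-treated cells and -100% = media-only wells without cells; nearly all actives have a fitted effect of over 55% in size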
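750 cells/well, RPMI + 5% FBS; 2 h settle, compound pin-transfer, 48 h at 37 degrees C. CellTiter-Glo 10 min RT, luminescence. Normalized to DMSO and media-only wells.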
HT1080 IDH1KD tx = toxicity to HT-1080 IDH1 knockdown cells (counter line); HT-1080 IDH1 knockdown viability, ATP luminescence, 48 h; Potency, µM (doses to about 46.1 µM), for the others: at the highest dose activity, negative = toxicity, hits mostly cytotoxic; 2% of 360,000 active; AID 686971;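 note: potency is the fitted concentration of half-maximal effect; 0% = DMSO wells and -100% = cell-free medium wells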
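Knockdown cells (IDH1KD HT-1080) received compounds 2 h after plating at 750 cells/well and were kept 48 h at 37 °C in 5% FBS RPMI. A CellTiter-Glo luminescence read gave % activity for curve fitting.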
TDP1 cell noCPT = qHTS for Inhibitors of human tyrosyl-DNA phosphodiesterase 1 (TDP1): qHTS in cells in absence of CPT | DT40 Tdp1-/- hTDP1 cells, no CPT, ATP luminescence, 48 h | Potency, µM (titrated, usually from 46.2 µM), without a hit: top-dose activity change, negative = growth inhibition, usual class: inhibitors | 15% of 420,000 active | AID 686978, 2013; note: potency is the fitted concentration of half-maximal effect; nearly all actives have a fitted effect of over 55% in size
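Chicken DT40 Tdp1-/- cells complemented with human TDP1, screened without camptothecin (DMSO vehicle only), 400 cells/well. Compounds pin-transferred, cells incubated at 37 °C for at least 48 hr. Growth read as ATP-dependent luminescence (CellTiter-Glo, 30 min at RT).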
* hit, by the source's call; ? = inconclusive; . = no result given; [ ] = remark or other dose. Unless noted, calls come from the whole dose curve; as a rule, active = well fitted curve in the direction sought with a large enough effect; inconclusive = small, poorly fitted or top-dose-only effect, or another doubt; inactive = no such curve, though single readings can be large; an effect the other way counts as inactive or inconclusive. Unless noted, % is set by controls: 0 for no effect and ±100 for the full control effect.

SMILES	TDP1 cell CPT	IL-1B inflam inh	HT1080-NT tox	HT1080 IDH1KD tx	TDP1 cell noCPT
Cc1nn(CC(=O)Nc2cccc(C(F)(F)F)c2)c(=O)c2nn(-c3ccccc3)c(C)c12	-2%	.	.	.	-3%
CSc1nc2sc3c(c2c(=O)n1-c1ccccc1C)CCCC3	23µM*	.	.	.	16µM*
Cc1ccc2nc(-c3cccnc3)c(NC3CCCCC3)n2c1	?	35	-5%	2%	?
CCOc1ccccc1NC(=O)Cn1c(=O)oc2cc(Cl)ccc21	-18%	-10	-2%	1%	4.6µM*
O=C(c1cnn(C(=O)CN2CCCC2=O)c1)c1ccccc1O	?	-2	1%	-8%	-25%
COC(=O)N1c2ccccc2C=Cc2ccccc21	?	10	?	?	21µM*
CC(c1ccccc1)n1cnc2ccccc2c1=O (stereo not drawn)	-16%	27	-1%	-3%	-18%
O=C(COc1ccc(Br)cc1)NCCNC(=O)c1ccccn1	-13%	7	-3%	-1%	-5%
COc1ccc(/C=C/C(=O)N(C)CC(=O)Nc2cccc(F)c2)cc1S(=O)(=O)N1CCCCC1	18µM*	4	-28%	?	16µM*
Oc1ccc(N2CCN(C(=S)NCCc3ccccc3)CC2)cc1	6.5µM*	26	?	3.7µM*	8.2µM*
O=c1c2cn[nH]c2nc(SCc2c(F)cccc2F)n1-c1ccc(Cl)cc1	?	-74*	-13%	?	?
OCCN1CCN(c2ncnc3c2ncn3[C@H]2CN(Cc3cccs3)C[C@@H](CO)O2)CC1	?	35	17%	?	-1%
CCOC(=O)c1ccc(N2C(=O)c3n[nH]c(C)c3C2c2ccco2)cc1 (stereo not drawn)	-5%	-19	-12%	-7%	-26%
COc1ccc(CN(C)c2ncnc3sccc23)c(OC)c1OC	12µM*	-12	?	?	21µM*
c1cnc2[nH]ccc2c1	-1%	.	.	.	-4%
Cc1cc2c(cc1S(=O)(=O)N1CCN(c3ccc(Cl)cc3)CC1)OCCN2C	?	-9	-14%	-14%	?
CC(=O)CC1(O)C(=O)N(CN2CCN(c3ccccc3)CC2)c2ccccc21 (stereo not drawn)	-18%	14	3%	12%	-28%
Cc1c(C(=O)Nc2cc(S(=O)(=O)N3CCOCC3)ccc2N2CCN(C)CC2)oc2ccccc12	?	28	-4%	-8%	18µM*
C=CCn1c(C)nnc1SCC(=O)Nc1ccccc1C(=O)NC1CC1	-4%	17	2%	5%	-2%
O=C(NC1CCCCCC1)C1CCN(C(=O)Cc2ccccc2)CC1	0%	12	6%	9%	?
NS(=O)(=O)c1ccc(Sc2ccc3ccccc3c2)nc1	?	-88*	-24%	-23%	?
CC1CC1C(=O)N1CCN(S(=O)(=O)c2cc(C(F)(F)F)cc(C(F)(F)F)c2)CC1 (stereo not drawn)	16µM*	46	-1%[9.24 µM]	-13%	?
CCOc1ccc(/C=C/c2nc(C#N)c(N3CCN(c4ccc(OC)cc4)CC3)o2)cc1	1%	.	.	.	-24%
C#CCNC(=O)C1=C[C@@H](c2cn(C(C)=O)c3ccccc23)C[C@@H](OCc2ccc(CO)cc2)O1	23µM*	17	-6%	-7%	23µM*
Cc1cnc(CNC(=O)CC2C(=O)NCCN2Cc2ccccc2C(F)(F)F)cn1 (stereo not drawn)	-7%	12	-1%	-1%	0%
CS(=O)(=O)c1ccc(S(=O)(=O)N2CCN(C(=O)C(O)c3ccccc3)CC2)cc1 (stereo not drawn)	-4%	-2	22%	9%	0%

High-throughput results deposited in PubChem BioAssay by National Center for Advancing Translational Sciences (NCATS).
